Source: PubChem BioAssay (Broad Institute)
Pf Dd2 inh – P. falciparum Dd2 growth inhibition | AID 1159554 | activity change, % at 10 µM | 2.3% of 94,000 active | SYBR Green, 72 h; stronger effect = lower value; in the data active = activity change below about -80%
T cruzi growth-1 – inhibitors of T. cruzi proliferation; inhibition, % at 8.34 µM; AID 624255; T. cruzi beta-gal in NIH3T3, GalScreen luminescence, 90 h; 5.9% of 77,000 active;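 active = mean inhibition above about 93%, with at least 55% of replicates each passing it, limit read from the data, passing the limit was not always enough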
C diff growth – inhibitors of Clostridium difficile growth; 0.25% of 86,000 active; growth activity, negative = inhibition, % at 16 µg/mL (by protocol); Clostridium difficile clinical isolate growth, OD600, 24 h; stronger effect = lower value;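 active = mean growth activity at or below -80% and every replicate also at or below -80%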;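 also: 0% = DMSO wells and -100% = levofloxacin 16 µg/mL wells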
T cruzi growth-2 – Trypanosoma cruzi proliferation inhibition; 72% of 5,600 active; T. cruzi beta-gal in NIH3T3, GalScreen luminescence, 90 h; shares compounds with T cruzi growth-1; inhibition, % at 8.35 µM;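 active = mean replicate inhibition above about 95% and at least 55% of replicates individually reaching it, limit read from the data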
T cruzi growth-3 – inhibitors of T. cruzi proliferation; shares compounds with T cruzi growth-1; T. cruzi beta-gal in NIH3T3, GalScreen luminescence, 90 h; inhibition, % at 2.09 µM; 21% of 5,600 active; AID 651740;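 active = mean inhibition above about 95%, with at least 55% of replicates also reaching it, limit read from the data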;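 also: plate controls were neutral control median for no effect and positive control median for full effect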
NIH3T3 tox – kills mouse NIH/3T3 fibroblasts; shares compounds with T cruzi growth-1; NIH/3T3 viability, CellTiter-Glo ATP luminescence, 90 h; cytotoxicity (signal decrease), % at 8.35 µM; 14% of 5,600 active; AID 651742;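 active = mean signal decrease across replicates above about 35% based on untreated-well scatter, with enough replicates individually passing, limit read from the data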;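 also: 0% = median of neutral control wells and 100% = median of positive control wells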
3T3 cytotox 2 – cytotoxicity in mouse NIH/3T3 fibroblasts; shares compounds with T cruzi growth-1; AID 651744; NIH/3T3 viability, CellTiter-Glo ATP luminescence, 90 h; inhibition, % at 24.9 µM; 56% of 5,600 active;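 active = mean loss of cell viability signal at or above a set limit, and enough replicates individually reaching it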;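 also: 0% = median of neutral control wells and 100% = median of positive control wells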
An asterisk follows results filed as active. In the library only some 6.7% were active in any assay of this set; here they are far more common.

`C[C@@H]1CCCCO[C@@H](CN(C)Cc2ccc(C(F)(F)F)cc2)[C@H](C)CN([C@@H](C)CO)C(=O)c2cc(NC(=O)Nc3ccc(F)cc3)ccc2O1` gave Pf Dd2 inh -53.6 and T cruzi growth-1 93.8.
CC(C)NC(=O)Nc1ccc2c(c1)CC(=O)N([C@@H](C)CO)C[C@H](C)[C@@H](CN(C)Cc1ccc(Cl)c(Cl)c1)O2 was read as Pf Dd2 inh -16.4 and C diff growth 19.0.
For C[C@H]1CN([C@@H](C)CO)C(=O)Cc2cc(NC(=O)Nc3ccccc3)ccc2O[C@H]1CN(C)Cc1ccc(Oc2ccccc2)cc1 the results were Pf Dd2 inh -5.8, T cruzi growth-1 64.4 and C diff growth 8.5.
For CC(C)CC#Cc1ccc2c(c1)O[C@@H](CN(C)C(=O)CN(C)C)[C@H](C)CN([C@H](C)CO)S2(=O)=O the results were Pf Dd2 inh -61.0, T cruzi growth-1 68.3 and C diff growth -12.5.
Screening CCC(=O)N1CCCCN2[C@@H](CO)[C@@H](c3ccc(-c4cccnc4)cc3)[C@@H]2C1 returned Pf Dd2 inh 8.3, T cruzi growth-1 96.2*, C diff growth -3.2, T cruzi growth-2 90.0, T cruzi growth-3 85.7, NIH3T3 tox -7.0 and 3T3 cytotox 2 -24.4.
`O=S(=O)(c1ccc(F)cc1)N1CCCCN2[C@@H](CO)[C@H](c3ccc(-c4ccccc4F)cc3)[C@@H]2C1` gave Pf Dd2 inh 9.6, T cruzi growth-1 106.3*, C diff growth -2.3, T cruzi growth-2 91.1, T cruzi growth-3 50.7, NIH3T3 tox 77.5* and 3T3 cytotox 2 100.4*.
For COc1ccccc1C#Cc1ccc([C@H]2[C@H](CO)N3CCCCN(C(=O)C4CC4)C[C@@H]23)cc1 the results were Pf Dd2 inh -19.1, T cruzi growth-1 106.4*, C diff growth -1.7, T cruzi growth-2 109.0*, T cruzi growth-3 75.7, NIH3T3 tox 27.7 and 3T3 cytotox 2 104.1*.
`COc1ccc2c3c([nH]c2c1)[C@@H](CO)N(Cc1ccc(F)cc1)CC31CCN(C(C)=O)CC1` gave Pf Dd2 inh 35.2.
`C[C@@H]1CN([C@H](C)CO)C(=O)c2cc(NC(=O)Nc3ccccc3)ccc2O[C@@H](C)CCCCO[C@H]1CN(C)C(=O)C1CCCCC1` gave Pf Dd2 inh -79.5, T cruzi growth-1 38.5 and C diff growth -6.0.
`N#C[C@@H]1[C@@H](c2ccc(C3=CCCCC3)cc2)[C@@H](CO)N1C(=O)NC1CCCCC1` gave Pf Dd2 inh 11.2, T cruzi growth-1 98.3*, C diff growth -12.2, T cruzi growth-2 104.3*, T cruzi growth-3 63.1, NIH3T3 tox 53.9* and 3T3 cytotox 2 64.3*.
CC(C)CC#Cc1ccc2c(c1)O[C@@H](CN(C)C(=O)C1CC1)[C@H](C)CN([C@H](C)CO)S2(=O)=O was read as Pf Dd2 inh -38.7 and T cruzi growth-1 84.8.
CC(C)CC#Cc1ccc2c(c1)O[C@H](CN(C)C(=O)c1cccnc1)[C@@H](C)CN([C@@H](C)CO)S2(=O)=O was read as Pf Dd2 inh -21.8, T cruzi growth-1 75.9 and C diff growth 7.0.
COc1cccc(C(=O)Nc2ccc3c(c2)OC[C@H](C)N(CCc2ccccc2)C[C@H](C)[C@@H](OC)CN(C)C3=O)c1 was read as Pf Dd2 inh -52.4, T cruzi growth-1 115.7*, T cruzi growth-2 103.3*, T cruzi growth-3 77.3, NIH3T3 tox -6.4 and 3T3 cytotox 2 8.0.
C[C@@H]1CN([C@@H](C)CO)C(=O)c2cc(NS(C)(=O)=O)ccc2O[C@@H](C)CCCCO[C@@H]1CN(C)C(=O)Nc1ccccc1 was read as Pf Dd2 inh -7.8, T cruzi growth-1 4.4 and C diff growth -0.6.
Screening C[C@@H]1CN([C@@H](C)CO)C(=O)c2cccc(NS(=O)(=O)c3cccs3)c2O[C@H]1CN(C)S(=O)(=O)c1ccccc1 returned Pf Dd2 inh 39.9 and T cruzi growth-1 -47.3.
C[C@@H]1CN([C@H](C)CO)S(=O)(=O)c2ccc(/C=C/c3ccccc3)cc2O[C@H]1CN(C)Cc1cncnc1 was read as Pf Dd2 inh -67.0, T cruzi growth-1 106.7*, C diff growth -1.8, T cruzi growth-2 98.4*, T cruzi growth-3 84.9, NIH3T3 tox 58.7* and 3T3 cytotox 2 64.6*.
Cc1ccc(S(=O)(=O)N(C)C[C@H]2Oc3c(NC(=O)c4cnccn4)cccc3C(=O)N([C@H](C)CO)C[C@H]2C)cc1 was read as Pf Dd2 inh -48.9, T cruzi growth-1 45.2 and C diff growth -7.9.
For C[C@@H]1CN([C@H](C)CO)C(=O)c2c(c3ccccc3n2C)-c2ccccc2CO[C@H]1CN(C)C the results were Pf Dd2 inh 27.8, T cruzi growth-1 106.5*, C diff growth 3.1, T cruzi growth-2 86.5, T cruzi growth-3 -26.0, NIH3T3 tox -6.5 and 3T3 cytotox 2 13.5.
`CCC(=O)Nc1ccc2c(c1)C(=O)N(C)[C@@H]1CC[C@@H](CC(=O)NCC3CCCCC3)O[C@H]1CO2` gave Pf Dd2 inh -5.6, T cruzi growth-1 4.2 and C diff growth -8.4.
`CO[C@@H]1CN(C)C(=O)c2cc(NC(=O)Nc3c(C)noc3C)ccc2OC[C@@H](C)N(CCC(F)(F)F)C[C@H]1C` gave Pf Dd2 inh 23.1 and T cruzi growth-1 6.1.
For Cc1ccc(S(=O)(=O)Nc2ccc3c(c2)C(=O)N([C@H](C)CO)C[C@H](C)[C@H](CN(C)S(=O)(=O)c2ccc(F)cc2)OCCCC[C@H](C)O3)cc1 the results were Pf Dd2 inh -68.9, T cruzi growth-1 119.7*, C diff growth -5.3, T cruzi growth-2 102.8*, T cruzi growth-3 107.0*, NIH3T3 tox -11.5 and 3T3 cytotox 2 16.1.
`C[C@H](CO)N1C[C@H](C)[C@@H](CN(C)Cc2ccc(Cl)c(Cl)c2)Oc2ccc(NS(=O)(=O)c3ccc(Cl)cc3)cc2C1=O` gave Pf Dd2 inh -2.6, T cruzi growth-1 78.5 and C diff growth 35.8.
`C[C@H](O)C#Cc1ccc([C@H]2[C@H](CO)N3CCCCN(C(=O)c4ccncc4)C[C@@H]23)cc1` gave Pf Dd2 inh -12.6, T cruzi growth-1 -23.3 and C diff growth -7.8.
For COc1cccc(C(=O)Nc2ccc3c(c2)OC[C@@H](C)N(CCc2ccccc2)C[C@@H](C)[C@@H](OC)CN(C)C3=O)c1 the results were Pf Dd2 inh -54.6 and T cruzi growth-1 67.7.
